Measurements published in the supplement of paper PMC6555819.

Tests used:
Assay in all cases: PBM binding z-score (relative to random genomic background probes); higher = stronger binding; sequences stand for … in GC…GCGATTGACAGCGTAGAATGAAGG
[1] = test system: PPARg:RXRa DBDmut IVT, anti-RXR (DBD mutation: RXRa K156A/R161A, NR concentration 270 nM, RXRa partner concentration 90 nM)
How it was run: (§1)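 Each nuclear receptor dimer, without ligand, was incubated for 1 h on custom Agilent 4×180K protein-binding microarrays. Binding was detected with antibodies against each partner (one per run), and scanned fluorescence was regression-normalized. The binding z-scores are referenced to random human genomic background probes.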

[2] = test system: PPARg:RXRa IVT, anti-PPARg (NR concentration 270 nM, RXRa partner concentration 90 nM)
How it was run: as §1

[3] = test system: PPARg DBDmut:RXRa IVT, anti-PPARg (DBD mutation: PPARg1 K132A/R137A, NR concentration 270 nM, RXRa partner concentration 90 nM)
How it was run: as §1

[4] = test system: PPARg DBDmut IVT, anti-PPARg (DBD mutation: PPARg1 K132A/R137A, NR concentration 270 nM)
How it was run: as §1

[5] = test system: PPARg homodimer (NR concentration 180 nM)
How it was run: as §1

[6] = test system: PXR:RXRa (NR concentration 270 nM, RXRa partner concentration 90 nM)
How it was run: as §1

[7] = test system: PXR homodimer (NR concentration 270 nM)
How it was run: as §1

[8] = test system: RARa:RXR (NR concentration 270 nM, RXRa partner concentration 90 nM)
How it was run: as §1

[9] = test system: RARa homodimer (NR concentration 270 nM)
How it was run: as §1

[10] = test system: RARb:RXRa (NR concentration 270 nM, RXRa partner concentration 90 nM)
How it was run: as §1

[11] = test system: RARb homodimer (NR concentration 270 nM)
How it was run: as §1

[12] = test system: RARg:RXRa (NR concentration 270 nM, RXRa partner concentration 90 nM)
How it was run: as §1

[13] = test system: RARg homodimer (NR concentration 270 nM)
How it was run: as §1

[14] = test system: RXRa DBDmut IVT, anti-RXR (DBD mutation: RXRa K156A/R161A, NR concentration 90 nM)
How it was run: as §1

[15] = test system: RXRa homodimer (NR concentration 180 nM)
How it was run: as §1

[16] = test system: THRa:RXRa (NR concentration 90 nM, RXRa partner concentration 90 nM)
How it was run: as §1

[17] = test system: THRa homodimer (NR concentration 90 nM)
How it was run: as §1

[18] = test system: VDR homodimer (NR concentration 270 nM)
How it was run: as §1

Sequence	PBM binding z-score [1]	PBM binding z-score [2]	PBM binding z-score [3]	PBM binding z-score [4]	PBM binding z-score [5]	PBM binding z-score [6]	PBM binding z-score [7]	PBM binding z-score [8]	PBM binding z-score [9]	PBM binding z-score [10]	PBM binding z-score [11]	PBM binding z-score [12]	PBM binding z-score [13]	PBM binding z-score [14]	PBM binding z-score [15]	PBM binding z-score [16]	PBM binding z-score [17]	PBM binding z-score [18]
ATCGACAGGTCGAGGTGAGTATAGAGAAAGGGAA	-0.576	0.778	-0.0493	-0.0748	0.551	0.0775	0.0221	0.649	0.423	1.69	0.915	1.68	1.89	-0.333	1.22	1.59	0.108	0.0129
TGTCAAACTTCAAAGGTAACGTAAGTATCCACAC	-0.251	1.47	0.991	1.2	0.478	0.345	-0.16	0.522	0.335	0.94	0.582	0.654	0.586	-0.455	0.655	1.1	-0.0249	-0.101
TCTATTAGTTGATTAGGGCAACCGCAACAGCGGA	2.2	1.59	0.83	0.659	0.498	0.281	0.274	0.408	0.676	0.729	0.671	0.648	0.445	0.932	0.721	0.679	0.272	0.125
CCTAGTTGGTCAGGAGGTCACACATCGGATATGA	1.56	3.61	1.34	0.678	3.07	4.1	1.36	4.37	1.58	3.71	4.48	4.62	4.11	0.662	4.21	3.39	2.2	2.7
GCGACTGGGGCATCAGCAGGTTACCAAAACTTAA	3.95	3.39	-1.31	-0.989	0.651	-0.0279	-0.564	0.57	-0.274	0.893	1.16	0.879	0.0539	-0.286	0.238	1.19	0.0193	-0.326
CCTTACGGGTCACTGACAGGTTATGGCATTTGGA	3.42	3.8	0.363	-0.311	3.61	3.77	-0.0581	4.95	1.29	4.04	3.41	5.79	4.82	1.85	5.22	2.9	0.174	0.887
CAAACTAGGTCACCGGAAGGTCAACGTCCGCATG	8.78	8.78	2.66	1.2	6.53	5.79	1.29	7.37	2.46	5.38	5.99	8.58	8.16	2.07	7.28	4.63	3.19	2.78
TCATATAGGTAAACAGGTGAGAGTCCGTAAGTTA	4.89	4.22	0.855	1.05	0.708	0.6	0.674	0.689	1.25	0.677	0.672	0.456	0.431	1.08	0.983	0.521	0.361	0.486
CCGACTGGGGGAAAGGTTACCATACTCAGTACGA	2.52	5.31	3.53	3.07	1.86	2.63	0.241	3.24	0.206	2.04	2.1	2.79	1.78	0.141	3.06	2.14	0.672	0.298
AGAACGAGGGCACGCTGCGTTGATAGCAGAGTAG	4.17	3.95	0.425	-0.427	0.0277	0.123	-0.527	0.344	-0.962	2.52	1.06	1.55	2.21	1.81	1.3	1.71	-0.00562	0.888
TCTTGGAGGACACGAAGGTCAGAGCTTTCCAGAG	2.12	2.46	-0.251	-0.635	0.788	1.93	0.605	1.86	-0.208	3.36	3.54	3.23	3.69	0.774	1.83	2.89	0.692	1.13
CGTCAAAGTTCAAGGTAGCGTAACAGAAAGCAGC	0.367	1.36	-0.0381	0.0782	3.03	3.84	2.73	3.35	0.828	5.01	3.9	5.41	6.34	4.38	4.84	2.19	0.191	3.11
GCTGTTAGGTCAGGTTGGTCAGCTAACGGGTACG	2.26	1.9	-0.586	0.313	1.07	0.645	-0.159	1.28	0.0798	3.49	3.34	3.03	4.11	0.92	1.42	2.84	1.69	0.688
TCTCGGAGGACACGAAGGTCAGAACTTTCCAGAG	1.69	0.656	0.251	-1.14	1.13	1.84	1.09	1.81	0.264	3.08	3.24	2.59	3.24	1.26	1.51	2.69	1.15	1.45
CCTACTGGGCCTCGAAAGGTCATTGATTCAGTGA	2.57	3.15	-1.13	-0.00532	2.06	4.88	1.11	4.9	0.198	3.66	4.35	4.09	3.27	0.125	4.83	3.14	0.721	1.43
CTCGAAAGGTCGTGCTCAGGTGAGTAGACCAAAC	0.641	1.86	1.76	0.659	3.39	3.11	-0.191	4.48	-0.171	3.91	2.36	5.23	3.76	1.79	4.83	3.96	0.703	0.392
TAGCATAGGTCATGGGCCAGTATACCACGCGAAC	0.625	2.53	0.682	0.0731	2.07	3.23	-0.144	4.27	0.528	4.41	3.37	5.5	4.93	0.253	5.71	2.67	-0.279	0.267
ACTAGTTGGTCAGCTGAGGTCACATACAATTCGG	1.59	2.44	0.89	0.482	2.09	5.26	1.85	4.17	0.305	3.4	4.32	3.83	3.84	1.5	3.53	4.98	4.72	3.28
ATCTCTAGTTAAAGATAGTTCAGTGAATGCAAAT	-0.115	0.245	0.633	1.63	0.523	0.98	1.18	1.1	1.54	0.647	1.14	0.636	0.66	0.396	0.579	0.486	0.212	0.858
AGAACGAGGGCATTGAGTTGATAGCACGGGTGGC	2.94	2.27	0.115	-0.519	0.179	2.79	9.1	0.267	-0.274	1.87	1.01	1.11	1.39	3.13	1.04	1.14	-0.127	5.15
ACTAATAGTTGAGACGAGGGCAACCGATAGGTTG	-0.206	0.29	-0.296	0.434	-0.0381	2.33	0.121	1.08	-0.0731	1.34	1.37	0.936	1.15	0.345	0.834	3.43	0.12	0.709
CCAACGAGGGCATGAGTTGATAGCAAATGCCGAT	1.66	1.08	-0.303	-0.467	-0.0585	0.213	-0.173	0.447	-0.402	1.69	0.406	0.887	1.35	2.04	0.929	1.01	-0.114	1.2
ATCTCTAGGTAAAGATAGTTCTGTGAATGCAAAT	2.5	1.5	0.815	1.19	0.736	0.067	0.184	0.347	0.978	0.117	-0.0245	0.131	0.453	0.28	0.154	0.478	0.132	0.175
TCTGCTAGGTCAACGATTGTCAGCTAATCTGCTA	4.14	4.13	0.817	0.395	0.734	1.19	-0.478	1.86	-1.01	4.03	3.06	3.75	4.64	1.16	2.41	2.77	0.845	-0.274
ACTATTAGTTGAGACGTGGGCAACCGATAGGTTG	-0.218	-0.152	0.175	0.352	-0.426	-0.64	-0.53	-0.914	-0.357	-0.226	-0.524	-0.179	0.239	-0.00277	-0.275	-0.642	-1.02	-0.369
TCAGACATGTGAAGGTAACTCAGGTACGCAGTCG	1.82	-0.0574	0.0996	0.0128	-0.0995	0.383	-0.196	0.493	0.114	0.199	-0.326	0.309	0.138	1.17	0.749	0.981	-0.032	-0.167
CCCACTGGGCCAAGGTCATTGATCAGTCAAAGCA	2.96	4.5	-0.866	-1.7	1.75	3.5	1.12	3.45	-0.0237	3.08	3.19	3.57	3.06	0.687	3.2	3.3	2.16	3.07
AAAATGAGGTTATTAAGATCAGGGAATTGCGGTC	3.99	3.21	0.794	0.452	0.921	1.23	0.722	1.41	0.567	1.51	0.725	1.16	0.933	2.27	1.78	2.28	0.636	1.19
GTACCAAGGTGAATAGGTCGTGGATGAGTAGGCG	2.1	2.87	0.27	-0.568	1.84	0.978	-0.029	2.11	0.457	2.09	2.29	3.12	1.51	-0.652	2.44	1.91	0.648	-0.0897
